Assay outcomes (PubChem BioAssay)
CHT block: inhibits the human high affinity choline transporter | 310,000 tested, 0.86% active | B-score at 10 µM | Q9GZV3 | CHT-expressing cells, membrane potential dye, choline response; stronger effect = lower value | AID 488975;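 active = B-score over 3 SD under the library average, and starting fluorescence ratio not unusually high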;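 note: choline stimulus applied at its EC90 after an EC20 pre-addition; B-score computed on integrated fluorescence ratio after choline addition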
CHT PAM: allosterically activates the human high affinity choline transporter; Q9GZV3; CHT-expressing cells, membrane potential dye, choline EC20; stronger effect = higher value; LV-AA mutant CHT in HEK293 cells; B-score at 10 µM; 310,000 tested, 0.49% active;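 active = initial fluorescence not abnormally high and integrated response B-score, plate-corrected, over 3 SD above library mean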
Kir21 block: inhibitors of mouse Kir2.1 inward-rectifier potassium channel. P35561. HEK293-Kir2.1, FluxOR thallium flux fluorescence; stronger effect = lower value. B-score at 10 µM. 310,000 tested, 0.85% active;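 active = fluorescence ratio B-score at or below minus 3 SD of library scores, with starting-brightness B-score within 2 SD, cut at about -4.2 in these data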;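 note: channel flux triggered by added potassium and thallium sulfate stimulus; B-score of peak minus minimum fluorescence over baseline after thallium stimulus; more negative B-score means stronger Kir2.1 block with less thallium influx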
Target sequence (P35561 whole entry, looked up): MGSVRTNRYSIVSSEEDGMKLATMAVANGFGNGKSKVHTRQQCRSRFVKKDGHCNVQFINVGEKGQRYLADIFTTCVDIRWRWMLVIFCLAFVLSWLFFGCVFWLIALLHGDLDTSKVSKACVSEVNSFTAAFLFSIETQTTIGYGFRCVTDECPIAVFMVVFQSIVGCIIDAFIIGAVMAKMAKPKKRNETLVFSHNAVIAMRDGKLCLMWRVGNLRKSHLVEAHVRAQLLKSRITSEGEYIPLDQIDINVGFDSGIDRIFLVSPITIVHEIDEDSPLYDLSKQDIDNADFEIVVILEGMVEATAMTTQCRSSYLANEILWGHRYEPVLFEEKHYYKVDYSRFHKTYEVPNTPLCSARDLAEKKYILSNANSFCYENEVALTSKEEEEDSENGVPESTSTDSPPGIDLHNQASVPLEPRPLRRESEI
ANO1 block: mouse TMEM16A channel inhibition, primary screen; 310,000 tested, 1.2% active; normalized B-score (activity score, 25-100; higher = stronger inhibition) at 10 µM; Q8BHY3; HEK293 TMEM16A/YFP iodide influx fluorescence, ionomycin; AID 588511;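 active = ratio plate-corrected score three or more library SD toward inhibition, starting fluorescence score within five deviations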;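 note: score derived from kinetic fluorescence span divided by baseline fluorescence per well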
ANO1 activ: activators or potentiators of mouse TMEM16A chloride channel; B-score at 10 µM; Q8BHY3; AID 623877; 340,000 tested, 0.3% active; HEK293 TMEM16A/YFP-H148Q/I152L, iodide quench fluorescence; stronger effect = lower value;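 active = fluorescence-ratio B-score plate-corrected deviation score at least 3 library SD below zero, with starting fluorescence score within 5 deviations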;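 note: channel opened by trigger with iodide after compound preincubation; score built on the fluorescence ratio of max minus min over baseline; more negative score means more quench and so TMEM16A activation or potentiation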
GPR7 antagonist: blocks human GPR7 receptor signaling | P48145 | GPR7-expressing cells, fluorescence antagonist assay | inhibition, % at 4.4 µM | 290,000 tested, 1.1% active; in the data active = inhibition above about 16%, passing the limit was not always enough;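 note: cells stimulated with the agonist NPW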
Target sequence (P48145 whole entry, looked up): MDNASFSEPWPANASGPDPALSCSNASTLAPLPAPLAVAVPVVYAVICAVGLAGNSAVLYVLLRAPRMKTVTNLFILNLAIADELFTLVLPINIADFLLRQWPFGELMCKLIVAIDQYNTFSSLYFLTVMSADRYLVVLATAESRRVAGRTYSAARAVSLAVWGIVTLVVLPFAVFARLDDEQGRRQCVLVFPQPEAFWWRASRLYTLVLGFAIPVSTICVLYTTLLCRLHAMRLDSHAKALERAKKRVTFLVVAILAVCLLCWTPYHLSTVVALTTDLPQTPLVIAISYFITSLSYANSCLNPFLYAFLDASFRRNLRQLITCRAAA
CHT block conf: confirmation of human choline transporter CHT inhibitors; AID 493221; shares compounds with CHT block; 2,400 tested, 70% active; CHT-expressing cells, choline membrane potential dye; LV-to-AA substituted CHT, HEK293 cells; CHT activity remaining % of control (stronger effect = lower value), % at 10 µM;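 active = choline transporter activity left, mean of duplicates at 10 µM, below buffer-only control mean minus 3 SD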;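 note: depolarization triggered by choline at its EC90 following an EC20 pre-addition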
HEK293 CHT ctr: CHT inhibitor counter-screen hit in parental HEK293 cells; shares compounds with CHT block; membrane potential dye, choline response; active = decrease or increase beyond buffer ±3SD; membrane potential ratio readout (active if shifted either direction beyond buffer ±3SD; no single direction) at 10 µM; 2,400 tested, 4% active; AID 493222;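 note: parental cells lack the transporter so any hit is non-specific; ratio is peak minus trough fluorescence over baseline after EC90 choline challenge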
Of the large screens only hits and unclear results are named; the others gave an inactive call (follow-up assays come after a bar, where shown). An excerpt weighted towards active compounds, which were near 3.7% of everything screened.

C=CCn1c(SCc2c(C)noc2C)nc2cc(C(=O)O)ccc2c1=O	none
CCOC(=O)c1nc(NNC(=O)c2ccc([N+](=O)[O-])cc2)sc1C	CHT block -9.9 | CHT block conf 54% | HEK293 CHT ctr inactive
CCN(CC)S(=O)(=O)c1cc(C(=O)O)ccc1Cl	none
CCOCCn1c(CN2CCN(C)CC2)nc2c1c(=O)n(C)c(=O)n2C	none (no result: GPR7 antagonist)
COc1ccc(C(=O)Nc2nc3nccc(-c4ccccc4)n3n2)cc1	CHT block -6.4 | CHT block conf inactive | HEK293 CHT ctr inactive
CCCC1(c2ccccc2)NC(=O)N(CC(=O)NCC2COc3ccccc3O2)C1=O (stereo not given)	none (no result: CHT block, CHT PAM, Kir21 block, ANO1 block, GPR7 antagonist)
Cc1ccccc1CNS(=O)(=O)c1ccc2c(c1)OCCO2	CHT block -5.81 | CHT block conf 64.2% | HEK293 CHT ctr inactive
Fc1ccc2nc(Nc3nc4c(F)cc(F)cc4s3)sc2c1	none
O=C(O)c1ccc(S(=O)(=O)c2ccc3c(c2)C(=O)N(NC(=O)c2cccnc2)C3=O)cc1	none
CNC(=O)[C@H]1O[C@@H](n2cnc3c(NCc4cccc(I)c4)ncnc32)[C@H](O)[C@@H]1O	CHT block -5.15 (no result: Kir21 block, GPR7 antagonist) | CHT block conf 44.1% | HEK293 CHT ctr inactive
CCn1nc(CC(=O)Nc2nnc(CC(=O)N3CCCCC3)s2)c2ccccc2c1=O	none (no result: CHT block, CHT PAM, ANO1 block)
CCN(CC)c1ccc(C2C3CCCCC3(O)CCN2CC(=O)N2CCCCC2)cc1 (stereo not given)	CHT block -5.91 | CHT block conf inactive | HEK293 CHT ctr inactive
Oc1c(Br)cc(Br)cc1/C=N/c1nc2c(s1)CCCC2	CHT block -12 | CHT block conf 57.0% | HEK293 CHT ctr inactive
O=C(N/N=C/c1sc2ccccc2c1O)c1ccccc1	CHT block -20 | CHT block conf -81% | HEK293 CHT ctr -55
Nc1cc(Cl)ccc1C(=O)OCC(=O)NCC1CCCO1 (stereo not given)	none (no result: CHT block, CHT PAM, Kir21 block, ANO1 block, GPR7 antagonist)
CC1CCCN(CCCNC(=O)c2nn(C)c3c2CSc2ccccc2-3)C1 (stereo not given)	CHT block -6.2 | CHT block conf 23% | HEK293 CHT ctr inactive
O=C(COC(=O)c1cc(=O)c2ccccc2o1)Nc1ccccc1F	none (no result: CHT block, CHT PAM, Kir21 block, ANO1 block, GPR7 antagonist)
CC(C)NC(=O)COc1ccc(S(=O)(=O)N(C)Cc2ccccc2)cc1	none
Cc1ccc(C)c(NC(=O)COC(=O)c2cccc3c2C(=O)c2ccccc2C3=O)c1	none
COCCn1c(CN2CCN(c3cccc(Cl)c3)CC2)nc2c1c(=O)n(C)c(=O)n2C	CHT block -7.3 | CHT block conf -5.6% | HEK293 CHT ctr inactive
NC(=O)C1CCN(Cc2nc3cc(C(F)(F)F)ccc3c(=O)[nH]2)CC1	none
Cn1c(-c2ccccc2O)cc2ccccc21	CHT block -8.1 | CHT block conf 51% | HEK293 CHT ctr inactive
Cc1ccc(NC(=O)CSc2ccc3nnc(-c4ccccn4)n3n2)cc1	none
CC(C)(C)c1ccc(-c2nc3n(c(=O)c2C#N)CCS3)cc1	none
CCN(CC)c1ccc(-c2nnc(SCC(=O)N(CCOC)c3c(N)n(CC(C)C)c(=O)[nH]c3=O)o2)cc1	none (no result: GPR7 antagonist)
CCOc1cc(Br)ccc1S(=O)(=O)NCc1ccccc1	CHT block -6.26 | CHT block conf inactive | HEK293 CHT ctr inactive
Cc1nnc(SCc2nnc(-c3cccs3)o2)n1Cc1ccccc1	none
CC(NC(=O)Cn1nc(-c2ccccc2)c2ccccc2c1=O)c1ccccc1 (stereo not given)	CHT block -5.19 | CHT block conf 68.9% | HEK293 CHT ctr inactive
CCOC(=O)COc1ccc(S(=O)(=O)NCc2ccco2)cc1	CHT block -7.6 | CHT block conf inactive | HEK293 CHT ctr inactive
COCCCN(CC(=O)O)S(=O)(=O)c1cccc(Cl)c1	none
Cc1ccc(S(=O)(=O)NCCC(=O)N2CCC(Cc3ccccc3)CC2)cc1	none (no result: GPR7 antagonist) | CHT block conf inactive | HEK293 CHT ctr inactive
COc1ccc(C(=O)C2CCCN(C(=O)c3noc4c3CCCC4)C2)cc1F (stereo not given)	none | CHT block conf 47% | HEK293 CHT ctr inactive
C=CCN(Cc1cccs1)C(=O)COc1ccc2c(c1)OCO2	none (no result: CHT block, CHT PAM, Kir21 block, ANO1 block, GPR7 antagonist)
O=C(COC(=O)C1CCN(C(=O)c2ccc(Cl)cc2)CC1)Nc1ccccc1F	none (no result: CHT block, CHT PAM, Kir21 block, ANO1 block, GPR7 antagonist)
CC(C)C(NC(=O)c1ccccc1Br)c1ccccc1 (stereo not given)	CHT block -5.32 | CHT block conf inactive | HEK293 CHT ctr inactive
COc1ccc(C(=O)Nc2ccc(NC(=O)Cc3ccccc3)cn2)cc1	none
NC(=O)c1ccccc1NC(=O)COC(=O)CSCc1cccc(Cl)c1	none (no result: CHT block, CHT PAM, Kir21 block, ANO1 block, GPR7 antagonist)
CCC(=O)N1CCc2cc(Br)cc(S(=O)(=O)NC3CCN(Cc4ccccc4)CC3)c21	CHT block -9 | CHT block conf 38% | HEK293 CHT ctr 3.2
O=C(Nc1scc(-c2ccccc2)c1C(=O)O)c1ccc(F)cc1	none
CCN(CC(=O)Nc1cccc(OC)c1)c1ncnc2sc(C)c(C)c12	CHT block -5.5 | CHT block conf 69% | HEK293 CHT ctr inactive
CCn1c2ccccc2c(=O)c2ccccc21	CHT block -8.18 | CHT block conf 14.9% | HEK293 CHT ctr inactive
CC(=O)c1c(COC(=O)c2ccccc2Cl)nc2ccccc2[n+]1[O-]	none
Cc1cc(C)nc(SCC(=O)NC2CCCCC2C)n1 (stereo not given)	none (no result: GPR7 antagonist)
COc1ccc(C(=O)C2CCCN(C(=O)C3=CCCC3)C2)c(C)c1 (stereo not given)	CHT block -5 | CHT block conf 35% | HEK293 CHT ctr inactive
O=C(/C=C/c1ccc(S(=O)(=O)N2CCOCC2)cc1)NCc1ccccc1F	none (no result: CHT block, CHT PAM, Kir21 block, ANO1 block, GPR7 antagonist)
CN(CC(=O)Nc1ccc(N2CCOCC2)cc1)C(=O)C1CCCC1	CHT block -8.3 | CHT block conf inactive | HEK293 CHT ctr inactive
COc1cc2c[n+](C)c3c4ccccc4ccc3c2cc1OC	none (no result: CHT block, CHT PAM, Kir21 block, ANO1 block, GPR7 antagonist)
COc1ccc(OC)c(C(=O)N2CCC(n3nccc3NC(=O)CC(C)C)CC2)c1	none
CC1=CC(=O)C(C(C)C)=C/C1=N/OS(=O)(=O)c1ccccc1	CHT block -9.6, ANO1 block 100, ANO1 activ -6.5, GPR7 antagonist 81 | CHT block conf 64% | HEK293 CHT ctr inactive
C[C@H](C(=O)CC(=O)OC(C)(C)C)[C@H](O)c1ccccc1	none
Cc1cc(C)c(NC(=O)CS(=O)CC(=O)Nc2ccc(F)cc2F)c(C)c1 (stereo not given)	none
CCC(C(=O)Nc1ccc(OC)c(Cl)c1)c1ccccc1 (stereo not given)	CHT block -6.6 | CHT block conf inactive | HEK293 CHT ctr inactive
